This is a sample that favours compounds with a hit; in the whole collection about 2.3% have one here.
Tau ThT inhib – tau fibrillization inhibition (ThT binding); P10636; recombinant tau K18 P301L, heparin-induced fibrillization, ThT fluorescence; Potency, µM (titrated, usually from 57.4 µM), for inactives: at the highest dose activity, negative = inhibition, most hits filed as inhibitors; 2.1% of 270,000 active; AID 1460; further: potency means the concentration at half of the fitted maximal effect; nearly all actives have a fitted effect of over 55% in size
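K18 P301L tau (15 uM + 0.24 uM Alexa 594-tagged), heparin 20 uM, NaOAc pH 7, 6 h 37 C; ThT 30 uM, 1 h RT, ex 450/em 510 nm.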
Tau fluor cs – counter-screen for tau fibril formation inhibitors; tau K18 P301L Alexa594 fluorescence, heparin fibrillization; Potency, µM (top dose mostly 57.7 µM), without a hit: at the top dose activity change, negative = decrease; 0.93% of 280,000 active; further: potency means the concentration at half of the fitted maximal effect; nearly all actives have a fitted effect of over 55% in size
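Human tau K18 P301L (15 uM unlabeled, 0.24 uM Alexa 594-labeled) in 100 mM sodium acetate pH 7 with 20 uM heparin, 6 hr at 37 C. ThT 30 uM added, 1 hr ambient; Alexa 594 FP and total fluorescence read at 555/632 nm.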
FBPA coupling cs – coupling enzyme interference in Giardia aldolase counter-screen; coupling enzyme system counterscreen, AmpLite Red fluorescence; activity change, negative = inhibition, % at 58.2 µM, hits read low; 0.67% of 290,000 active; AID 2472; in the data active means activity change below about -30%
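Counterscreen lacking aldolase: glyceraldehyde-3-phosphate coupling-enzyme reagent preincubated 10 min at RT with compound (at 57.5 uM final), then substrate/coupling system with AmpLite Red added; fluorescence read at 525/598 nm after 20 min RT.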
USP1 inh – blocks the human USP1/UAF1 deubiquitinase complex. O94782. recombinant USP1/UAF1, Ub-Rhodamine cleavage fluorescence. Potency, µM (highest dose often 57.1 µM), inactives show top-dose activity change, negative = inhibition, usual class: inhibitors. 0.23% of 390,000 active. AID 743255; further: potency means the concentration at half of the fitted maximal effect; nearly all actives have a fitted effect of over 60% in size
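USP1/UAF1 complex at 1 nM was preincubated with compound for 15 min at room temperature, then Ub-Rho substrate (150nM final) was added. Fluorescence (480/540 nm) was read kinetically, 6 reads every 60 seconds.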
Tau fibril FP – blocks human tau fibril formation measured by polarization | K18 P301L tau heparin fibrillization, Alexa594 FP, 6 h | Potency, µM (doses to about 57.7 µM), for the others: at the highest dose activity, negative = inhibition, hits mostly inhibitors | P10636 | 0.39% of 280,000 active; further: potency means the concentration at half of the fitted maximal effect; nearly all actives have a fitted effect of over 55% in size
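Recombinant K18 P301L […], labeled with Alexa 594 at 0.24 uM over 15 uM unlabeled; heparin inducer 20 uM final; 37 C, 6 hr; FP endpoint.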
The depositor's hits bear a star; ? = inconclusive; / = no result given; [ ] = dose if it differs, or a comment. Unless noted, the call rests on the fitted dose curve; in most records, active means well fitted curve in the direction sought with a large enough effect; inconclusive means small, poorly fitted or top-dose-only effect, or another doubt; inactive means no such curve, though single readings can be large; an effect the other way counts as inactive or inconclusive. On the % scale 0 is the no-effect control and ±100 the full control effect.

SMILES	Tau ThT inhib	Tau fluor cs	FBPA coupling cs	USP1 inh	Tau fibril FP
Oc1csc(Cc2nc(-c3ccc(-c4ccccc4)cc3)cs2)n1	?	-29%	0	-5%	5%
COc1ccc(CCNC(=O)c2ccc3c(c2)N(Cc2ccc(F)cc2)C(=O)c2ccccc2S3(=O)=O)cc1OC	6%	?	/	-26%	-21%
O=C(NCc1ccco1)/C(=C\c1ccco1)NC(=O)c1ccco1	40µM*	?	-21	-9%	?
COc1cccc(C2CC(=O)N3CN(c4ccccc4F)CSC3=C2C#N)c1 (stereo not drawn)	?	-15%	-10	-22%	-8%
CC(=O)Nc1ccc2nc(SCCOc3ccc(C)cc3)sc2c1	-12%	-17%	/	?	?
COc1cc2c(c(OC)c1OC)C(c1ccc(O)cc1)CC(=O)O2 (stereo not drawn)	-20%[81.4 µM]	-21%[81.3 µM]	-32*	?	-7%[81.3 µM]
C/C(CC(=O)Nc1cccc(Cl)c1Cl)=N\NC(=O)c1ccccc1C	5.6µM*	-35%	-10	-13%	-44%
COC(=O)C/C=C\[C@@H](C)[C@@H](/C=N\O[C@@H]1O[C@H](COC(C)=O)[C@@H](OC(C)=O)[C@H](OC(C)=O)[C@H]1OC(C)=O)NS(=O)(=O)c1ccc(C)cc1	-8%[11.5 µM]	-12%[11.6 µM]	-2	/	-5%[11.6 µM]
O=S(=O)(N=C1C=CC(=NS(=O)(=O)c2ccccc2)c2ccccc21)c1ccccc1	/	/	/	28µM*	/
CC(=O)c1cccc(NC(=O)c2nc(-c3ccccc3)n(-c3cccc(Cl)c3)n2)c1	-6%	-18%	/	?	-3%
CC(=O)N1CCN(c2ccc(S(=O)(=O)N3CCCCC3)cc2[N+](=O)[O-])CC1	/	/	/	-22%	/
Cc1cccc(C(=O)N2CCc3cc(CNC(=O)c4ccco4)ccc32)c1	-1%	-4%	/	-5%	-8%
CCOC(=O)CSc1nc2ccc(N3CCOCC3)cc2c(=O)n1Cc1ccccc1	?	?	-32*	-9%	-16%
Cc1ccc(CNC(=O)CSc2c(C(C)C)cnc3c2c(=O)n(C)c(=O)n3C)cc1	1%	-4%	/	-19%	-4%
O=C1C=C(O)c2ccccc2C1=O	?	-14%	-27	/	?
O=C(Nc1cccc(C(F)(F)F)c1)Nc1cccs1	?	11µM*[quencher]	/	?	?
CCOC(=O)c1c(NC(=O)c2ccccc2Br)sc2c1CCc1ccccc1-2	28µM*	-28%	0	-18%	?

Assay outcomes from PubChem.
